Screen size: about 64,000 compounds; about 2,200 (3.4%) were called active.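 How the source made its calls: active means calcium fluorescence response, raw or row-and-column corrected B-score, differing from the plate sample mean either way at a set confidence level, mostly lower; inactive means the rest.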 Many of the other results were omitted from the sample, so actives are more common in it than they were.
target: Muscarinic acetylcholine receptor M1 (Rattus norvegicus) (UniProt P08482); experiment: blocks the rat M1 muscarinic receptor response to acetylcholine (AID 628); conditions: CHO-M1 cells, Fluo-4 calcium, ACh EC80 antagonist mode; at 10 µM; stronger effect = lower value
Sequence (P08482 whole entry, looked up): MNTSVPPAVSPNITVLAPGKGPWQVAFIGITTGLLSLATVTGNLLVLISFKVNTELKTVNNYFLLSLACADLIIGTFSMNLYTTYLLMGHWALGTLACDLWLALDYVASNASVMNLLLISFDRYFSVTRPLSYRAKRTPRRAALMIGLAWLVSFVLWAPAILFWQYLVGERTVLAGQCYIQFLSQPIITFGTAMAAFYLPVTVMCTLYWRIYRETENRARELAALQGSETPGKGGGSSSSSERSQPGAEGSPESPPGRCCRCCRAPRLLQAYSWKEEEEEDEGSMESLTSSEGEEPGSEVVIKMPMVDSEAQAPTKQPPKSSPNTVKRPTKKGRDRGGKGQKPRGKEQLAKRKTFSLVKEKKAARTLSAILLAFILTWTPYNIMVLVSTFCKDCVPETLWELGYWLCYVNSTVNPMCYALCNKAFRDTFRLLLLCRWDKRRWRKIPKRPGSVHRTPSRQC

SMILES	B-score
CCOc1ccc(-c2nnc(-c3ccco3)o2)cc1	0.158 (inactive)
CC(=O)Oc1cc2c(C(=O)NCCN3CCOCC3)c(C)oc2c2ccccc12	-0.671 (inactive)
Cc1ccccc1C(OCC(O)CN1CCCCC1CCO)c1ccccc1 (centres undefined)	-3.65 (active)
CCSc1nc(=S)n(CC)c(C)c1C(C)=O	-0.669 (inactive)
CCCN1C2=C(C(=O)CCC2)C(c2ccc(O)c(Br)c2)C2=C1CCCC2=O	0.273 (inactive)
CC1CN(Cc2nc3c(c(=O)n(C)c(=O)n3C)n2Cc2cccc(Cl)c2)CC(C)O1 (centres undefined)	1.23 (inactive)
Cc1noc(C)c1S(=O)(=O)NCCc1ccc(S(N)(=O)=O)cc1	0.287 (inactive)
O=C(CC(Cc1ccccc1)C(=O)O)NCCc1ccc2c(c1)OCO2 (centres undefined)	-0.392 (inactive)
Cn1c(-c2ccc(F)cc2)cnc1SCC(=O)NCc1ccco1	0.325 (inactive)
COc1ccccc1-c1cc(C(=O)NCCCn2ccnc2)no1	-0.17 (inactive)
Fc1ccc2[nH]c3c(N4CCN(Cc5ccc6c(c5)OCO6)CC4)ncnc3c2c1	-0.265 (inactive)
CC(NC(=O)COc1ccccc1)C(=O)NC1=NCCS1 (centres undefined)	-0.755 (inactive)
O=C(CCCN1C(=O)CSc2ncccc21)N1CCN(c2cccc(C(F)(F)F)c2)CC1	-3.46 (active)
CCCCCOC(=O)NCCOC(=O)Nc1ccc(C(=O)OCC)cc1	-2.48 (active)
Cc1ccc(C(=O)NC2CCN(C(=O)N3CCOCC3)CC2)cc1	-0.472 (inactive)
COc1cc(-c2nc(S(=O)(=O)c3ccc(Cl)cc3)c(N(C)C)o2)cc(OC)c1OC	0 (inactive)
O=C(c1ccc(S(=O)(=O)N2CCOCC2)cc1)N1CCN(c2ccccc2)CC1	-2.93 (active)
COC(=O)c1sc(NC(=O)c2ccc(OC)cc2OC)nc1C	0.124 (inactive)
Cc1cccc2cc(CN(Cc3ccc4c(c3)OCO4)Cc3nnnn3C3CCCC3)c(=O)[nH]c12	-0.601 (inactive)
CCn1c(Cc2ccccc2)nnc1SCC(=O)Nc1ccccc1	-0.642 (inactive)
CC(C)NS(=O)(=O)c1ccc(NC(=O)c2cccnc2)cc1	1.03 (inactive)
c1ccc(-c2nnc3n2NC(c2ccc4c(c2)OCO4)S3)cc1 (centres undefined)	-0.212 (inactive)
O=C(CS(=O)(=O)c1cn(Cc2ccc(Cl)cc2)c2ccccc12)N1CCOCC1	0.274 (inactive)
O=C(NCCCNC(=O)NC1CCCCC1)NC1CCCCC1	0.589 (inactive)
COCCn1c(CN(Cc2ccccc2)Cc2ccccc2)nc2c1c(=O)n(C)c(=O)n2C	0.00241 (inactive)
Cc1cc(Cl)c(S(=O)(=O)NCc2cccnc2)cc1OCC(N)=O	0.63 (inactive)
COc1ccc(OCC(=O)OCCN(C)C)cc1	0.389 (inactive)
CCC(C)(NC(=O)c1ccccn1)C(=O)NC1CCCCC1 (centres undefined)	-3.41 (active)
COc1ccc(-c2nnn(Cc3nc(N)nc(N4CCCCC4)n3)n2)cc1	-1.19 (active)

Reference: PubChem BioAssay AID628 (Vanderbilt High Throughput Screening Facility, 2007)
